ST2 IL33 inh – IL1RL1 inhibition; 78,000 tested, 2.3% active; AlphaLISA ST2-Fc/biotin-IL-33 interaction, 1 h; inhibition, % for hits at 17 µM; in the data active means inhibition above about 30%
Target sequence (Q01638 whole entry, looked up): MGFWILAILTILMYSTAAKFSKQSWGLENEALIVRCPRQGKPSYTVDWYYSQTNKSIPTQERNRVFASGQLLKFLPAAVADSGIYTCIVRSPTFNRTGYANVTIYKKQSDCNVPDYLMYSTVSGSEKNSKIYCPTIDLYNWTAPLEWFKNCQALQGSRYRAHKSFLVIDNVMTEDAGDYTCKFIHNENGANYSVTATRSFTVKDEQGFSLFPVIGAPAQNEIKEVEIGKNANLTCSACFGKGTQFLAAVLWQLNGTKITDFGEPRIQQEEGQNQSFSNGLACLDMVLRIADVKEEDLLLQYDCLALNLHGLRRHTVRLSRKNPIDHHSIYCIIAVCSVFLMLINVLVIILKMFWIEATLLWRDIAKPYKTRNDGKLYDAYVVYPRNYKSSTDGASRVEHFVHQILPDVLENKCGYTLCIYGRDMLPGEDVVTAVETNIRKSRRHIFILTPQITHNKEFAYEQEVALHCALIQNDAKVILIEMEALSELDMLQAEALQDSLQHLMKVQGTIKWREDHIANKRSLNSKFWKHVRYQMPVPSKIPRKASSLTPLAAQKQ
Active calls of the source: *; i = inactive; ! = a repeat was not active. Only a selection was taken, and hits are over-represented in it overall.

SMILES	ST2 IL33 inh
COc1cccc(CN2CCN(c3ccccn3)CC2)c1OC	i
CC(C)C(=O)Nc1cccc(C(=O)Nc2cccc(O)c2)c1	i
O=C(NC1CCCC1)c1ccc(Cl)cc1Cl	i
Cc1ccc(-c2nsc(SCC(=O)Nc3ccc4c(c3)OCCO4)n2)cc1	i
COCC(=O)Nc1ncc(S(=O)(=O)c2ccc([N+](=O)[O-])cc2)s1	38%*
COCC(=O)Nc1c(C)cc(C)cc1C	i
CCN(CC)C(=O)c1ccc([N+](=O)[O-])o1	i
C=CCSc1nnc2c(n1)OC(c1ccncc1)Nc1ccccc1-2 (stereo not drawn)	i
c1ccc(C2CCN(CCn3cnnc3)CC2)cc1	i
CN(C)c1ccc(NC(=O)Cc2ccccc2[N+](=O)[O-])cc1	i
COc1ccc(NC(=O)c2ccccc2Sc2ccc([N+](=O)[O-])cc2)cc1	i
COc1ccccc1Nc1nc(-c2ccc([N+](=O)[O-])cc2)nc2ccccc12	i
CCOc1ccccc1Nc1sc(C(=O)c2ccccc2)c(N)c1C#N	i
Cc1ccc(OCC(=O)N2CCN(c3ccccc3)CC2)cc1C	i
O=S(=O)(Nc1ccc(S(=O)(=O)Nc2ccc(Cl)cc2)cc1)c1ccccc1	i
O=C(NCCCN1CCN(c2cccc(Cl)c2)CC1)c1ccc2nc3ccccc3c(=O)n2c1	i
CN(CCNC(=O)C1(S(=O)(=O)c2ccc(Cl)cc2)CC1)Cc1ccccc1	i
O=C(N[C@H]1CCN2C(=O)c3cc(-c4ccccc4F)ccc3NC(=O)[C@@H]2C1)c1ccco1	60%*
Fc1c(F)c(F)c2c(cnn2-c2ccccc2)c1F	i
CS(=O)(=O)N1CCCC(C(=O)NC2CC2)C1 (stereo not drawn)	i
Cc1nonc1OCC(C)(C)Nc1ccc(C(F)(F)F)cc1[N+](=O)[O-]	36%*
Cc1ccc(-c2nc3ccc(Br)cn3c2Nc2ccc3c(c2)OCO3)o1	i
COc1ccc(CN2CCN(Cc3cccc([N+](=O)[O-])c3)CC2)c(OC)c1OC	i
CCCc1cc(C(=O)N2CCC(C(=O)O)CC2)n[nH]1	i
COc1ccc(N(CC(N)=O)S(C)(=O)=O)cc1OC	i
SMILES	ST2 IL33 inh
Cn1nnnc1SCCNC(=O)c1ccc2nc(C3CCCCC3)oc2c1	i
Cc1ccc(N2C(=O)S/C(=C\c3ccc4c(c3)OCO4)C2=O)cc1	i
O=C(O)CN=C(NS(=O)(=O)c1ccccc1)c1ccc(F)cc1	i
Cc1ccc(-c2cc(=O)c(=O)[nH][nH]2)cc1	i
COc1cc2c(C(=O)Nc3cc(OC)c(OC)c(OC)c3)cn(CC(C)C)c(=O)c2cc1OC	i
COc1ccc(-c2cc(-c3c(O)ccc4ccccc34)[nH]n2)cc1	i
Cc1cccc2oc(-c3cc(N=Cc4cc([N+](=O)[O-])ccc4O)ccc3O)nc12	32%*
CCCCNc1ncnc2c1cnn2-c1cccc(C)c1	i
COc1ccc(-c2cc(C(F)(F)F)nc(S[C@H]3C[C@H](O)[C@@H]4OC[C@H]3O4)n2)cc1OC	i
COCCN(CC1CCN(Cc2ccccc2F)CC1)C(=O)c1ccnc2ccc(C)cc12	i
O=C(O)CCCC(=O)N1N=C(c2ccc(Br)cc2)CC1c1ccc(Cl)cc1 (stereo not drawn)	i
COc1ccc(C(=O)OC(C)C(O)c2ccc(OC)cc2)cc1 (stereo not drawn)	i
O=c1/c(=C/c2ccc(-c3cccc([N+](=O)[O-])c3)o2)sc2nc3ccccc3n12	i
CCOc1ccc(S(=O)(=O)NCCOC23CC4CC(CC(C4)C2)C3)cc1	i
CN(C)C1(CNC(=O)c2ccc(C#CC(C)(C)O)o2)CCSC1 (stereo not drawn)	i
Cc1ccc(Nc2cc(C)nc(N3CCN(S(=O)(=O)c4ccc(Oc5ccccc5)cc4)CC3)n2)cc1	i
Nc1ccccc1S(=O)(=O)NCC(=O)N1CCCC1	i
CC(C)C1Oc2ccc(Cl)cc2C2CC(c3cccs3)=NN21 (stereo not drawn)	34%*
O=C(NC1CCCCCC1)c1cc2cc3ccc(Cl)cc3nc2o1	36%*!
CCc1c(C)nc(SCC#N)c(C#N)c1C	i
O=C(CCn1cnc2ccccc2c1=O)N1CC(c2cccnc2)C1	i
O=C(COc1ccccc1[N+](=O)[O-])Nc1cc(Cl)c(Cl)cc1Cl	i
FC(F)(F)c1ccc2nnc(-c3cccc(I)c3)n2c1	54%*
Cc1ccc2nc(-c3ccc(C)c(NC(=O)c4ccc5c(c4)OCCO5)c3)oc2c1	i
COCCNC(=O)c1cc2cc3ccc(OC)cc3nc2o1	i
SMILES	ST2 IL33 inh
CCCc1ccc(S(=O)(=O)N2CCN(c3cc(-c4ccccc4C)ncn3)CC2)cc1	i
CC(CC(=O)Nc1ccccc1Br)c1ccccc1 (stereo not drawn)	i
O=C(NC[C@H]1O[C@@H](CO)[C@@H](O)[C@H]1N1CCN(c2cccc(C(F)(F)F)c2)CC1)Nc1cccc(Cl)c1	i
CC1=NN(c2ccc(Br)cc2)C(=O)/C1=C\c1ccc(-c2cccc([N+](=O)[O-])c2)o1	i
CC(C)(C)C(=O)NCCSc1c[nH]c2ccccc12	i
Cc1cc(C)c(S(=O)(=O)N2CCN(c3ccccc3)CC2)cc1C	i
Cc1ccc(C23C[C@@H]4C[C@@H](CC(O)(C4)C2)C3)cc1[N+](=O)[O-]	44%*
COc1ccc(NS(=O)(=O)c2cccc(C(=O)Nc3ccccc3C(=O)O)c2)cc1	i
O[C@@H]1C[C@@H](c2nc(-c3ccc4c(c3)OCO4)no2)N(C2CCOCC2)C1	33%*
CCOc1ccc(-c2cn3ccsc3n2)cc1	i
Cc1ccc(N=C2C(=O)N(CN3CCOCC3)c3ccccc32)cc1	i
CCn1c(CC2CCNCC2)nn(CC(=O)NCC2CCCO2)c1=O (stereo not drawn)	i
CCOc1ccc(NC(=O)CC2Sc3ccc(C(F)(F)F)cc3NC2=O)cc1 (stereo not drawn)	i
CCOc1ncccc1-c1cnn(CC(=O)NC)c1	i
C[C@@H]1C(=O)O[C@H]2[C@H]1CC[C@@]1(C)Cc3sc(Nc4cccnc4)nc3[C@@H](C)[C@H]21	36%*
Cc1cccc(C)c1NC(=O)NC1CCCCC1	i
O=C1CC(c2cccc(OCc3ccccc3)c2)c2cc3c(cc2N1)OCCO3 (stereo not drawn)	i
CC(=O)c1ccc(N2C(=O)c3ccc(F)cc3C2=O)cc1	i
COc1cc(C2C(C#N)=C(N)OC3=C2C(=O)CC(c2ccccc2)C3)ccc1OCc1ccccc1 (stereo not drawn)	37%*
Cc1ccc(C23C[C@@H]4C[C@@H](CC(Cl)(C4)C2)C3)cc1N	i
CC(C)C(=O)N1c2ccccc2NC2=C(C(=O)CCC2)C1c1ccco1 (stereo not drawn)	30%*
O=C(CCCOc1ccccc1)N1CCN(c2ccc([N+](=O)[O-])cc2)CC1	i
